High-throughput results (PubChem BioAssay)
Only some compounds are listed: those with a hit (about 11% of all), similar ones and a draw of the others.
AMA1-RON2 inh: AMA1-RON2 (P. falciparum) interaction inhibition. Potency, µM (top dose mostly 58.2 µM), for the others: at the top dose activity change, negative = inhibition, usual class: inhibitors. AlphaScreen AMA1-biotinylated RON2 peptide binding. actives 0.2% (n = 360,000);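 note: 0% = vehicle wells and -100% = peptide control; nearly all actives have a fitted effect of over 45% in size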
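AMA1 (3D7) with his tag at 25 nM final met compounds first, then biotinylated RON2 peptide at 25 nM; detection used donor plus acceptor beads, 10 µg/mL apiece, read by AlphaScreen after 30 min at room temperature.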
Pf growth 96h: inhibits malaria parasite growth, 96 h. actives 6.9% (n = 320,000). AID 504834. Potency, µM (doses to about 28.7 µM), inactives show top-dose activity change, negative = inhibition, usual class: inhibitors. P. falciparum luciferase reporter growth, 96 h; note: % is set by controls: 0 for no effect and ±100 for the full control effect
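Delayed-death screen, second-generation endpoint: infected erythrocytes, 2% hematocrit, 0.05% parasitemia final; 96 hours at 37 C, 5% CO2; luciferase detection reagent; luminescence decrease equals reduced growth.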
NS1 function inh: influenza NS1 inhibition; Potency, µM (doses to about 46.1 µM), without a hit: top-dose activity, positive = more growth; actives 0.4% (n = 270,000); calls by dose curve; note: actives are rising curves; nearly all actives have a fitted effect of over 50% in size
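Compounds were scored for reversing the slow growth caused by influenza A NS1 in S. cerevisiae, measured by optical density at 600 nm. Assay medium contained 2% galactose at pH 6.0; NS1-free yeast of the same strain were the positive control.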
Pf growth 48h: P. falciparum growth inhibition at 48 hours (one generation); AID 504832; Potency, µM (doses to about 28.7 µM), inactives show at the highest dose activity change, negative = inhibition, actives largely listed as inhibitors; P. falciparum luciferase growth in erythrocytes, 48 h; actives 5.9% (n = 310,000); note: % is set by controls: 0 for no effect and ±100 for the full control effect
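Luciferase-expressing parasites in RBCs, 2% Hct / 0.1% parasitemia final; RPMI 1640 + 0.5% Albumax; 37 C, 5% CO2, one generation; luminescence read-out, lower signal = inhibition.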
Sm TGR inh: blocks Schistosoma mansoni thioredoxin glutathione reductase; Q962Y6; purified TGR, DTNB reduction, TNB absorbance 405 nm; Potency, µM (highest dose often 114 µM), inactives show top-dose activity change, negative = inhibition, usual class: inhibitors; actives 3% (n = 360,000); AID 485364; note: % is set by controls: 0 for no effect and ±100 for the full control effect; nearly all actives have a fitted effect of over 60% in size
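First, TGR (20 nM dispensed) and NADPH were mixed with compound. Second, a 15 min room-temperature incubation followed. Third, further NADPH and then DTNB were added to start the reaction. Finally, TNB absorbance was monitored kinetically.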
Active calls of the source: *; ? = inconclusive; . = no result shown; [ ] = another dose, or the depositor's remark. Unless noted, calls come from the whole dose curve; as a rule, active = well fitted curve in the direction sought with a large enough effect; inconclusive = small, poorly fitted or top-dose-only effect, or another doubt; inactive = no such curve, though single readings can be large; an effect the other way counts as inactive or inconclusive. Potency is the fitted concentration of half-maximal effect.

SMILES	AMA1-RON2 inh	Pf growth 96h	NS1 function inh	Pf growth 48h	Sm TGR inh
Cc1ccccc1CNC(=O)Cn1cnc(S(=O)(=O)N2CCCC2)c1	25%	?	11%	20%	5%
CCS(=O)(=O)N1CCN=C1SC(C)c1ccccc1 (centres undefined)	-1%	-23%	-10%	-19%	6%
CCOc1ccc(Cc2nccc3cc(OCC)c(OCC)cc23)cc1OCC	.	4.1µM*	.	?	.
Cc1ccc(NC(=O)N2CC3CCCN3c3ccccc32)c(C)c1 (centres undefined)	.	.	.	.	-16%
CCOC(=O)c1c(-c2ccccc2)oc2ccc(O)c(CN3CCOCC3)c12	-17%	.	-6%[9.22 µM]	?	14%
COC(=O)[C@@]12C[C@@H](CC(=O)N3CCOCC3)C(=O)N(Cc3ccccc3)C1=CCC(C)(C)C2	0%	.	.	.	.
COc1cccc(-c2nn(-c3ccccc3)cc2CNC(C)Cn2cncn2)c1 (centres undefined)	-9%	10µM*	-8%	36%	24%
CCOc1ccccc1Nc1nc(-c2sc(NC(=O)c3ccc([N+](=O)[O-])cc3)nc2C)cs1	.	?	16%	3.3µM*	16%
Oc1[nH]c(N=C2N=c3ccccc3=N2)c2ccccc12	100%	2.3µM*	-41%	-51%	7%
Cc1cc(CN2CCC(N3CCC(C(=O)NC4CC4)CC3)CC2)cc(C)c1O	9%	32%	7%	?	45µM*
Oc1ccc(Cc2nccc3cc(O)c(O)cc23)cc1O	.	.	-5%	.	.
S=C(Nc1ccccc1)Nc1nc2ccccc2n1CCOc1ccc(Cl)cc1	?	12µM*	3%	7.4µM*	-1%
CC1CN(CC(=O)c2ccccc2Cl)CC(C)O1 (centres undefined)	2%	54%	-36%	28%	45µM*
CCc1ccc(C2C(C(=O)Nc3ccccc3OC)=C(C)Nc3c(C(=O)Nc4ccc(C)cc4)cnn32)cc1 (centres undefined)	.	.	.	.	2%
CCOC(=O)N1CCc2c(sc(NCc3cc(OC)c(OC)cc3OC)c2C(=O)Nc2ccc(OCC)cc2)C1	.	.	.	.	-1%
Cn1nc(C(C)(C)C)cc1C(=O)Sc1cccc(Br)c1	9%	15%	0%	15%	13µM*
Cc1ccc(N2C(=O)CS(=O)(=O)CC2=O)cc1	2%	42%	4%	24%	8.9µM*
COc1ccc(S(=O)(=O)N2CC3CCCN3c3ccc(C(F)(F)F)cc32)cc1 (centres undefined)	-10%	13µM*	21%	?	-11%
COCC(C)n1c(C)cc(C(=O)COc2ccc(N(C)S(=O)(=O)c3ccc(NC(C)=O)cc3)cc2)c1C (centres undefined)	0%	1.3µM*	.	4.7µM*	9%
CCOc1ccc(-c2nnc(SCC(=O)Nc3cc(C)ccc3OC)o2)cc1	.	.	.	.	11µM*
CCCCCCCCN1C(=O)[C@H](CC(=O)N2CCSCC2)C[C@@]2(C(=O)OC)CC(C)(C)CC=C12	-18%	.	.	.	.
CC(=O)c1ccc(N2CCN(C(=S)NCc3ccco3)CC2)cc1	-9%	13µM*	.	-4%	5%
COC(=O)C1=C(C(=O)OC)C(c2ccccc2O)c2sc(=O)[nH]c2S1 (centres undefined)	5%	5%	-32%	10%	40µM*
Cc1cccc(C)c1N(CC(=O)NCc1ccco1)C(=O)CNS(=O)(=O)c1ccc(F)cc1	12%	6%	2%	-31%	15%
COc1ccc(Cl)cc1S(=O)(=O)NC(C)C(=O)NCc1cccnc1 (centres undefined)	23%	0%	-4%	28%	-2%
SMILES	AMA1-RON2 inh	Pf growth 96h	NS1 function inh	Pf growth 48h	Sm TGR inh
O=C(Nc1ccc(N2CCN(C(=O)c3cccs3)CC2)c(Cl)c1)c1ccco1	8%	?	-14%	.	1%
COc1ccc(C(=O)C[n+]2cn(C(F)F)c3ccccc32)c(F)c1	2%	42%	.	42%	10µM*
CC(C)Cn1nc(NS(=O)(=O)c2cccc3nonc23)c2cc3ccccc3nc21	-6%	?	7%	13%	-1%
O=C(NC1CCS(=O)(=O)C1)/C(=C\c1ccco1)NC(=O)c1ccccc1 (centres undefined)	-1%	33%	6%	5%	35µM*
CCOC(=O)C1=CN(Cc2cccc(F)c2)S(=O)(=O)N(C)C1c1ccc(F)c(Cl)c1 (centres undefined)	3%	.	.	.	.
CCOC(=O)N1CCN(C(=O)c2ccccc2N(Cc2ccccc2)S(=O)(=O)c2ccccc2)CC1	-3%	22%	-7%	4.7µM*	2%
CCc1ccc(C(=O)COC(=O)c2cncc(Br)c2)cc1	19%	52%	.	17µM*	2%
O=[N+]([O-])c1cc(Cl)ccc1NCCc1ccccn1	22µM*	37%	-42%	28%	-14%
Cc1ccc(S(=O)(=O)NCC(=O)N(CC(=O)NCc2ccco2)Cc2cccs2)cc1	-14%	-1%	-8%	4%	-36%
Cc1ccc(-n2nc3c(=O)n(CCCC(=O)N4CCCCC4)nc(C)c3c2C)cc1	-3%	?	-1%	9.3µM*	-22%
Brc1cc(Cc2nnc(-c3ccccc3)o2)c(Br)s1	3%	15%	-7%	?	0%
COc1ccc(NC(=O)CC2(CC(=O)N3CCOCC3)CCCC2)cc1Cl	-3%	?	.	?	-7%
CC(C)(CNC(=O)c1ccc(NS(=O)(=O)c2ccc(Br)cc2)cc1)N1CCOCC1	0%	-10%	.	-9%	-6%
COc1cccc(CNc2nccn(-c3cc(C)cc(C)c3)c2=O)c1	.	.	.	.	3%
Cc1cc(C)c(S(=O)(=O)Cc2ccccc2)c(OC(C)C)n1	0%	10µM*	-6%	?	-1%
O=C(CCN1CCCCC1c1cccnc1)NCc1ccccc1 (centres undefined)	-1%	.	-5%	-11%	35µM*
Cc1ccccc1Nc1nc(-c2sc(NC(=O)c3ccccc3)nc2C)cs1	.	12µM*	12%	9.3µM*	-2%
CCOc1ccc(N2C(=O)CC(=O)NC2=O)cc1	-12%	10µM*	21%	-5%	?
Cc1ccc(C2=NS(=O)(=O)N(C)C(C(=O)N3CCCCC3)=C2)cc1	4%	?	3%	-1%	-17%
O=C(Cn1cc2c(n1)CCCC2)NCc1cccs1	0%	5.2µM*	-10%	.	0%
COc1ccc(C(CNC(=O)c2oc3ccc(Cl)cc3c2C)N2CCCCC2)cc1 (centres undefined)	11%	?	2%	?	10%
C=CCNc1nnc(SC2CC(=O)N(c3ccc(OC)cc3)C2=O)s1 (centres undefined)	5%	?	-211%	.	2.8µM*
CCOC(=O)c1c(N)sc2c1CCC1C(=O)N(C3CCCCC3)C(=O)C21 (centres undefined)	-19%	15µM*	-3%	13µM*	3%
COc1ccc(CNC(=O)CCC2N=C3c4ccccc4N=C(SCc4cccc(F)c4)N3C2=O)cc1 (centres undefined)	.	.	.	.	3%
CCOC(=O)C1=C(C)NC2=C(C(=O)CCC2)C1c1cc(OC)ccc1OC (centres undefined)	2%	.	0%	-12%	-2%
Cc1ccc(OCCSc2nc3ccccc3n2CC(=O)N2CCCCC2)cc1C	.	.	.	.	-9%
CCCN(CC(=O)Nc1ccc(F)c(F)c1F)C(=O)c1ccc2c(=O)n3c(nc2c1)CCC3	-4%	-14%	.	?	1%
COc1ccc(C2C=C(c3ccc(Br)s3)Nc3ncnn32)cc1OC (centres undefined)	.	-3%	8%	?	50µM*
